Inconclusive results are not listed. The source made the active and inactive calls. Calls follow the shape of the dose curve; as a rule, active = well fitted cell-killing curve with a large enough effect; inconclusive = small, poorly fitted or top-dose-only effect, or effect the other way; inactive = no such curve, though single readings can be large or run the other way.
Experiments:
[1] = Quantitative High-Throughput drug screen in 47 multiple myeloma cell lines against the NCATS MIPE library collection: FR4_PLB cell viability assay (AID 1918924; also: nearly all actives have a fitted effect of over 35% in size)
Summary of the method: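 qHTS of the MIPE 4.0 collection: 500 myeloma cells/well, 48 h drug exposure at 37C in 5% CO2, then CellTiter-Glo for 5 min at room temperature before luminescence reading.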

[2] = Quantitative High-Throughput drug screen in 47 multiple myeloma cell lines against the NCATS MIPE library collection: EJM_DSMZ cell viability assay (AID 1918926; also: nearly all actives have a fitted effect of over 30% in size)
Summary of the method: (§1)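 CellTiter-Glo luminescence (ATP) after 48 h compound exposure, 37C/5% CO2; 500 cells/well; MIPE 4.0 approved/investigational drugs pinned in; DMSO = 100%, media only = 0% viability.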

[3] = Quantitative High-Throughput drug screen in 47 multiple myeloma cell lines against the NCATS MIPE library collection: Delta47_JCRB cell viability assay (AID 1918925; also: nearly all actives have a fitted effect of over 45% in size)
Summary of the method: as §1
Potency is read from the fitted curve at half-maximal effect.

In the case of `C[C@@]12OC(=O)[C@]1([C@@H](O)[C@@H]1C=CCCC1)NC(=O)[C@H]2CCCl`, the Potency [1] is reported as 5.3 nM (active) and the Potency [2] is reported as 18.7 nM (active).

With `COc1ccc2c(c1)CN(C)CC2c1ccc(Cl)c(Cl)c1` (configuration not stated) the Potency [3] was 23500 nM (active).

With `CC(=Cc1csc(C)n1)[C@@H]1C[C@H]2O[C@@H]2CCC[C@H](C)[C@@H](O)[C@@H](C)C(=O)C(C)(C)[C@@H](O)CC(=O)O1` the Potency [1] was “inactive”, the Potency [3] was “inactive” and the Potency [2] was “inactive”.

With `CC[C@H]1C=CC=CC[C@@H](C)[C@H](O)[C@@](C)(O)C(=O)[C@@H](C)[C@H](O)[C@@H](C)C(=O)[C@@H](C)[C@H](O)[C@@H](C)C=CC(=O)O[C@@H]2[C@@H](C)[C@H](CC1)O[C@]1(CC[C@H](C)[C@H](C[C@@H](C)O)O1)[C@H]2C` the Potency [3] was 1 nM (active).
